“And” between values parts separate entries of the source, which are not always exact repeats. Equal entries are not always repeated. Screen size: about 260,000 compounds; about 1,500 (0.58%) were called active. Roughly 5% stayed inconclusive and do not appear here.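 How the source made its calls: active means inhibition above a set limit at one or more doses, reproduced on every date tested; inconclusive means results disagree between test dates, or hit never tested in dose response; inactive means the rest.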 Not all results are given here. Entries with a potency or affinity are not part of this list.
target: Virion infectivity factor (Human immunodeficiency virus type 1 group M subtype B (isolate BH10)) + Virion infectivity factor (Human immunodeficiency virus type 1 group M subtype B (isolate BRU/LAI)) + Virion infectivity factor (Human immunodeficiency virus type 1 group M subtype B (isolate PCV12)) + Virion infectivity factor (Human immunodeficiency virus type 1 group M subtype B (isolate HXB2)) + DNA dC->dU-editing enzyme APOBEC-3G (Homo sapiens) (UniProt P69720+P69721+P69722+P69723+Q9HC16); test: HIV-1 Vif–A3G interaction blockers – biochemical, TR-FRET, GST-Vif 1-94, biotin-A3G peptide, dose response retest, primary screen (AID 1117319); conditions: TR-FRET GST-Vif / biotin-A3G peptide binding; hits give high values;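 further: Vif residues 1-94 fused to GST binding biotinylated APOBEC3G peptide 110-148; 0% = full assay without inhibitor and 100% = GST in place of GST-Vif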

inhibition, inactive:
COc1cc(C2c3c([nH]c(=O)[nH]c3=O)Nc3ccc4ccccc4c32)cc(OC)c1OC (stereo not drawn) 1.71%
CCC(=O)N(c1nnc(SCC(=O)Nc2sccc2C(N)=O)s1)C1CC1 4.16%
CCN(CC)C(=O)c1ccc(-c2ccccc2)cc1 3.81%
O=C(O)CCC(=O)Nc1ccc(C(=O)OC2CCCCC2)cc1 9.06%
CCN(CC)C(=O)c1ccc(C)c(Br)c1 -4.6%
O=C(OC1CCCCC1)c1ccc(NC(=O)C2CCCCC2)cc1 2.8%
CCOC(=O)c1ccc2c(c1)C(=O)N(C1CCCCC1)C2=O 6.81%
CCOC(=O)c1ccc2nc(C)c3c(c2c1)OC(C)C3 (stereo not drawn) -3.24%
Fc1ccc2c(c1)C1C=CCC1C(c1cc3c(cc1Br)OCO3)N2 (stereo not drawn) 1.91%
O=C1CN(C(=O)c2c(F)cccc2F)C(c2ccccc2)c2cc(Br)ccc2N1 (stereo not drawn) -0.06%
CN1CC(=O)N(CC(=O)Nc2ccc(N3CCOCC3)cc2)C1=O -19.5%
O=C1OC(Cc2ccccc2)(c2ccccc2)c2ccccc21 (stereo not drawn) 3.92%
CN(C(=O)Cn1nnc(-c2cccnc2)n1)C1CCCCC1 8.32%
CCOP(=O)(OCC)C(NC(=O)Nc1ccc(C)c(Cl)c1)c1ccccc1 (stereo not drawn) 1.69%
COc1cc(/C=N/N=C(\N)c2nonc2N)cc(OC)c1O 16.4%
CCCc1nn2c(=O)cc(O)nc2s1 3.77%
CCCNc1nc(C)c(C(C)=O)cc1C#N 29.1%
Cc1nn(C)c(Oc2cccc(C(F)(F)F)c2)c1C#N 1.09%
CNc1nc(C)c(C(=O)c2ccc(Cl)cc2)s1 -4.16%
CCC(NC(=O)c1ccccc1NC(=O)c1ccc(C)cc1)C(=O)O (stereo not drawn) 2.64%
CC(=O)c1ccc(N2CCC(C(=O)O)CC2)cc1 6.29%
Cc1ccc2c(c1)C(c1ccc(F)cc1)N(C(=O)C1CC1)CC(=O)N2 (stereo not drawn) -2.57%
CC(=O)c1ccc2c(c1)CCN2 9.69%
Cc1ccc2c(c1)C(c1ccccc1)N(C(=O)C(C)C)CC(=O)N2 (stereo not drawn) 1.62%
COC(=O)c1cc(=O)nc2scc(C)n12 5.72%
C=C1[C@@H](C)C2[C@H](Cc3ccccc3)NC(=O)[C@]23OC(=O)CC[C@H](O)CCC[C@H](C)C/C=C/[C@H]3[C@@H]1O (stereo partly drawn) 6.17%
CC(C)OP(=O)(c1ccc(N(C)C)cc1)C(O)c1ccc(N(C)C)cc1 (stereo not drawn) -8.7%
CC(C)COP(=O)(OCC(C)C)C(O)c1ccc(N(C)C)cc1 (stereo not drawn) 12.4%
O=C(O)c1ccc2c(c1)C(=O)N(c1cccc(S(=O)(=O)Nc3cccc(C(F)(F)F)c3)c1)C2=O 25.9%
CCOC(=O)C1=C(C)N=C2SC(C(=O)OC)=CC(=O)N2C1c1ccc(OC)cc1 (stereo not drawn) 7.8%
CCOC(=O)C1=C(C)N=C2SC(C(=O)OC)=CC(=O)N2C1c1cccc(OC)c1 (stereo not drawn) 0.81%
N#Cc1ccc(N2CCCNCC2)nc1 -3.01%
COc1ccc2oc(C(=O)N3CCCc4ccccc43)c(C)c2c1 0.82%
CC1CCC(NC(=O)C2CCN(c3nc4ccccc4s3)CC2)CC1 (stereo not drawn) 7.57%
CC1CCCCN1Cc1ccc(N)cc1 (stereo not drawn) -2.03%
CN(C)c1ccc(CN2CCCCCC2)cc1 8.55%
COc1ccc(C2NC(Cc3ccccc3)(C(=O)O)C3C(=O)N(c4ccccc4OC)C(=O)C23)cc1 (stereo not drawn) -0.26%
CCOC(=O)c1cnc2nc(SC)nn2c1N 4.24%
C=CCn1c(N2CCCC2)nc2c1c(=O)[nH]c(=O)n2C -1.68%
C=CCn1c(Sc2nnc(C)s2)nc2c1c(=O)[nH]c(=O)n2C 3.94%
C=CCn1c(N2CCOCC2)nc2c1c(=O)[nH]c(=O)n2C 1.7%
COCCn1c(Sc2nc(C)cs2)nc2c1c(=O)[nH]c(=O)n2C -3.29%
CC(=O)Nc1ccc(NC(=S)NC(=O)C2CC2)cc1 0.52%
CC(=O)Nc1ccc(NC(=O)CN2CCN(c3ccccn3)CC2)cc1 -2.22%
Cn1nc(C(=O)Nc2ccccc2N2CCCC2)c2ccccc2c1=O 1.83%
Cc1ccc(/C=c2\sc3nc(-c4cccnc4)nn3c2=O)cc1 8.43%
COc1ccc(OC)c(/C=c2\sc3nc(-c4cccs4)nn3c2=O)c1 10.3%
CCCOc1ccc(/C=c2\sc3ncnn3c2=O)cc1 3.82%
O=c1nc2s/c(=C\c3ccco3)c(=O)n2nc1Cc1ccc(F)cc1 23.6% and -1.42%
COc1ccccc1/C=C/C=c1\sc2nc(=O)c(Cc3ccccc3)nn2c1=O 26.2%
COc1cccc(/C=c2\sc3nc(-c4cccs4)nn3c2=O)c1OC 21.5%
COc1ccccc1/C=c1\sc2nc(-c3ccco3)nn2c1=O 31.4%
CCCOc1ccc(/C=c2\sc3nc(-c4ccco4)nn3c2=O)cc1OCC 8.17%
COc1ccc(/C=C2\S/C(=N/S(=O)(=O)c3cccs3)NC2=O)cc1 7.65%
CCCNC(=O)CN1C(=O)NC(CCc2ccccc2)C1=O (stereo not drawn) -6.24%
NC(=O)c1cc(S(=O)(=O)NCCCc2ccccc2)cs1 3.6%
COc1ccc(Nc2nc(C)cc(=O)[nH]2)c(OC)c1 10.4%
COC(=O)C1=C(N)OC2=C(C(=O)CC(C)(C)C2)C1c1cccs1 (stereo not drawn) 12.5%
CCOC(=O)C1=C(N)OC2=C(C(=O)CCC2)C1c1cccs1 (stereo not drawn) 1.36%
O=C(C(=NNc1ccccc1)c1ccccc1)c1ccccc1 -6.13%
Oc1ccccc1C=NNC(=S)NN=Cc1ccccc1O -0.1%
Oc1ccccc1/C=N/Nc1ccccc1 3.4%
COc1cc(/C=N/N=C(/C(=O)c2ccccc2)c2ccccc2)cc(OC)c1O 1.68%
O=C1C=CC(=O)N1CCCCCCCCCCN1C(=O)C=CC1=O -0.57%
O=S(=O)(NC1CCCC1)c1ccc(F)cc1F 21.1%
COc1ccc(C(=O)NC(C)c2nnc(SCC(=O)Nc3nc(C)cs3)n2C)cc1 (stereo not drawn) 5.71%
COc1cc(NS(=O)(=O)c2ccc(NC(=O)/C=C/c3ccc([N+](=O)[O-])cc3)cc2)ncn1 7.89%
CN1C(=O)/C(=C/c2ccco2)SC1=Nc1ccc(N2CCOCC2)cc1 25%
CN1C(=O)CSC1=Nc1cccc(C(=O)O)c1 -5.13%
CCCCn1c(N)c(N(CCC(C)C)C(=O)CSc2nnc(C)s2)c(=O)[nH]c1=O 2.42%
CC(=O)c1ccc(N2CCN(c3ccc(C(N)=O)cc3[N+](=O)[O-])CC2)cc1 15.8%
COc1ccc(N2CCN(c3ccc(C(N)=O)cc3[N+](=O)[O-])CC2)cc1 -3.87%
O=C(OCc1ccco1)c1cccnc1 -2.16%
Cc1ccc(Cc2c(-c3ccccc3)nc3cc(C)ccn23)cc1 -4.74%
CCCC(=O)Nc1nnc(Sc2ccc(N(C)C)cc2)s1 2.88%
CCC(=O)Nc1nnc(Sc2ccc(N(C)C)cc2)s1 2.99%
COCCSc1nnc(NC(=O)COC)s1 -0.26%
O=C1c2cccnc2C(Nc2cccc(F)c2)N1Cc1ccco1 (stereo not drawn) -1.27%
O=C1c2cccnc2C(Nc2ccccc2Br)N1Cc1ccco1 (stereo not drawn) 9.8%
Cc1cc(C(=O)COC(=O)c2ccc[nH]c2=O)c(C)n1C1CC1 13%
NC(=S)NNC(=O)c1cc(C(F)(F)F)cc(C(F)(F)F)c1 1.55%
Cc1ccc2[nH]cc(S(=O)(=O)c3ccc(C(C)C)cc3)c(=O)c2c1 -10.1%
CN(Cc1ccno1)C(=O)CC1C(=O)NCCN1CC(c1ccccc1)c1ccccc1 (stereo not drawn) -5.42%
O=C1C2C3C=CC(C3)C2C(=O)N1CNc1ccccc1 (stereo not drawn) 2.49%
Cc1ccc(NCN2C(=O)C3C4C=CC(C4)C3C2=O)cc1 (stereo not drawn) 6.77%
Cc1ccc(NC(=O)CSc2nc(C)c(C)c(C)n2)c([N+](=O)[O-])c1 -0.85%
CCOC(=O)C1=C(C)N=C(/N=C/N(C)C)SC1c1ccccc1 (stereo not drawn) 18.8%
COc1ccccc1NC(=O)Cn1c(CCC(=O)O)ccc1-c1ccccc1 -8.03%
O=C(O)CCc1ccc(-c2ccccc2)n1CC(=O)O 6.57%
O=S(=O)(Nc1ccc2c(c1)OCCO2)c1ccc2oc3ccccc3c2c1 -4.26%
Cc1ccc(C(=O)Nn2c(O)c(C=C3N=c4ccccc4=N3)sc2=S)cc1 0.29%
O=C(CCNC(=O)N1CC(=O)Nc2ccccc21)NCc1ccccc1Cl 2.33%
COCCN1CC(C(=O)NCc2ncccc2C)CCC1=O (stereo not drawn) 0.7%
O=c1oc2ccc([N+](=O)[O-])cc2c(N2CCOCC2)c1[N+](=O)[O-] -2.71%
COc1ccc(-c2cc(=O)n(-c3nc4ccccc4[nH]3)[nH]2)cc1 10.5%
COC(=O)Cc1cc(=O)n(-c2ccccc2)[nH]1 20.8%
COCCSc1nc2c(c(=O)[nH]c(=O)n2C)n1CCC(C)C 2.86%
Cc1ccc(N(CCO)C(=S)Nc2ccccc2)cc1 1.36%
